Screens deposited in PubChem by National Center for Advancing Translational Sciences (NCATS).
DT40 TDP1 no CPT = qHTS for Inhibitors of human tyrosyl-DNA phosphodiesterase 1 (TDP1): qHTS in cells in absence of CPT. DT40 Tdp1-/- hTDP1 cells, no CPT, ATP luminescence, 48 h. Potency, µM (titrated, usually from 46.2 µM), hits mostly inhibitors. 420,000 compounds, 15% hits. AID 686978, 2013; also: nearly all actives have a fitted effect of over 55% in size
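DT40 Tdp1-/-;hTDP1 cells, no CPT (DMSO vehicle only), 400 cells/well; compounds pin-transferred; ≥48 hr, 37 °C; CellTiter-Glo 30 min RT dark, luminescence read.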
IL1B secr inh = inflammasome signaling inhibition, IL-1 beta readout; THP-1 LPS/ATP IL-1B secretion, AlphaLISA, 16 h; stronger effect = lower value; activity change, % at 57.5 µM; 360,000 compounds, 4.7% hits; AID 743279; in the data active = activity change below about -50%; inconclusive = mostly about -30% to -49%
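Secreted IL-1B measured by AlphaLISA bead assay after 16 h compound exposure of THP-1 cells; compounds (final up to 57.5 uM) added 1 h before LPS (250 ng/mL) and ATP (1.25 mM) stimulation; lower signal means less secretion.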
HT1080NT lethal = kills 2HG-producing HT-1080-NT fibrosarcoma cells; 360,000 compounds, 1.6% hits; AID 686970; HT-1080-NT fibrosarcoma viability, CellTiter-Glo ATP luminescence, 48 h; Potency, µM (doses to about 46.1 µM), most hits filed as cytotoxic;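 also: NT is the 2HG producing partner of a matched IDH1 knockdown line; nearly all actives have a fitted effect of over 55% in size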
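HT-1080-NT; 750 cells/well; 5% FBS RPMI; 48 h compound, 37 degrees C; CellTiter-Glo luminescence; curve fitting and curve-class assignment.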
TDP1 cell CPT = growth inhibition of DT40 Tdp1-/-;hTDP1 cells with camptothecin (screen for TDP1 inhibitors); chicken DT40 Tdp1-/-;hTDP1 cells + 20 nM CPT, ATP luminescence, 48 h; Potency, µM (series often up to 46.2 µM), most hits filed as inhibitors; 420,000 compounds, 12% hits; also: nearly all actives have a fitted effect of over 55% in size
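Chicken DT40 Tdp1-/- cells stably complemented with human TDP1 were seeded at 400 cells/well in medium containing 20 nM camptothecin, exposed to pin-transferred compounds, and grown at 37 °C for at least 48 hr. Viability was read as ATP luminescence.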
HT1080 IDH1KD tx = toxicity to HT-1080 IDH1 knockdown cells (counter line); HT-1080 IDH1 knockdown viability, ATP luminescence, 48 h; Potency, µM (titrated, usually from 46.1 µM), usual class: cytotoxic; 360,000 compounds, 2% hits; AID 686971
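Knockdown cells (IDH1KD HT-1080) received compounds 2 h after plating at 750 cells/well and were kept 48 h at 37 °C in 5% FBS RPMI. A CellTiter-Glo luminescence read gave % activity for curve fitting.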
ALOX12 inh = blocks human arachidonate 12S-lipoxygenase | AID 1671190 | P18054 | 580,000 compounds, 1.1% hits | Potency, µM (top dose mostly 108 µM), actives largely listed as inhibitors | purified 12hLO, xylenol orange hydroperoxide absorbance
Target sequence (P18054 whole entry, looked up): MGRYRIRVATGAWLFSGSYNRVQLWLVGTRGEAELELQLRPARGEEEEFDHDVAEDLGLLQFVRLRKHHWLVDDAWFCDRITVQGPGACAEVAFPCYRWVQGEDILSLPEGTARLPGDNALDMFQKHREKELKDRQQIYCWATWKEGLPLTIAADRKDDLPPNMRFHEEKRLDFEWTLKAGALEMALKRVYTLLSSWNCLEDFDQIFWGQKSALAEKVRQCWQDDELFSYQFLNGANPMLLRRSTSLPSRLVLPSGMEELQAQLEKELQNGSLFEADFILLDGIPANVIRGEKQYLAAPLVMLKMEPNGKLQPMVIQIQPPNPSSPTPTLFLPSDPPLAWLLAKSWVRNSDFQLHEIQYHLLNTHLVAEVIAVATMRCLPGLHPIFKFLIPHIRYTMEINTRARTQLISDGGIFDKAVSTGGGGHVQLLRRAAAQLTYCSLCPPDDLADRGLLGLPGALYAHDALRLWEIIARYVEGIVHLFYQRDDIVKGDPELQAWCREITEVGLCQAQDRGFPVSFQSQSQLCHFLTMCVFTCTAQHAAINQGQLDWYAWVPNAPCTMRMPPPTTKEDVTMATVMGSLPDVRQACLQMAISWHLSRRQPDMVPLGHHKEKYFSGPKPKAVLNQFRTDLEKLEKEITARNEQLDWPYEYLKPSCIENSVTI
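Hydroperoxide product was detected by ferrous iron/xylenol orange as the 573 to 405 nm absorbance ratio. Arachidonic acid at 40 uM (final) was turned over for 30 min at room temperature by 150 nM human 12hLO, pH 7.0 Hepes buffer, after 15 min compound preincubation.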
Numbers stand for hits; i = inactive; ? = inconclusive; nt = no result given; [ ] = dose if it differs, or a comment. This is one part of a sample in which hits are shown more often than they occur. Unless noted, calls follow the shape of the dose curve; as a rule, active = well fitted curve in the direction sought with a large enough effect; inconclusive = small, poorly fitted or top-dose-only effect, or another doubt; inactive = no such curve, though single readings can be large; an effect the other way counts as inactive or inconclusive.

SMILES | DT40 TDP1 no CPT | IL1B secr inh | HT1080NT lethal | TDP1 cell CPT | HT1080 IDH1KD tx | ALOX12 inh
CCCCn1c(=O)n(CC(=O)Nc2c(C)cccc2C)c(=O)c2c1ncn2CCC(C)C | nt | nt | nt | nt | nt | i
COc1cccc(Cn2c(Oc3cccc(C)c3)nc3c2c(=O)n(C)c(=O)n3C)c1 | 23.1µM | i | ? | 20.6µM | ? | i
CC1CCN(S(=O)(=O)c2nnc(NC(=O)c3cccc(Cl)c3)s2)CC1 | 21µM | i | i | 13µM | i | i
C=CCNCCCOc1ccc(Cl)cc1C(C)(C)C | ? | -85.3 | i | ? | ? | ?
COc1ccc(OC)c(Nc2nc(NCCc3ccccc3)nc3c2cnn3-c2ccccc2)c1 | nt | nt | nt | nt | nt | i
Clc1ccc(-n2ncc3c(NC4CCCC4)ncnc32)cc1 | 16µM | nt | nt | 16µM | nt | ?
CN1CCN(c2nc(NCCOC34CC5CC(CC(C5)C3)C4)nc(OCC(F)(F)F)n2)CC1 | ? | -80 | i | ? | i | i
N#Cc1ccccc1COC(=O)COc1ccc(C2SCCCS2)cc1 | nt | nt | nt | nt | nt | i
Cc1cccc(NC(=O)Cn2c(-c3cccc(Cl)c3)nc(C)c(CCO)c2=O)c1C | nt | nt | nt | nt | nt | i
O=C(c1nn2c(C(F)(F)F)cc(-c3cccs3)nc2c1Cl)N1CCCc2ccccc21 | 12µM | i | i | 16µM | i | i
O=C(c1ccco1)N1CCCC(c2nc(-c3ccc(S(=O)(=O)NCc4ccccc4)cc3)no2)C1 (centres undefined) | 18µM | ? | ? | 13µM | ? | i
Cc1c(Cl)cccc1NC(=O)c1noc2c1CCCCC2 | nt | nt | nt | nt | nt | i
N#Cc1cccc(CN2C[C@@H](CO)[C@H](c3ccccn3)C2)c1 | nt | nt | nt | nt | nt | i
O=C(NC1CCCCC1)C1CCCN(S(=O)(=O)c2cccc3cccnc23)C1 (centres undefined) | ? | i | i | ? | i | i
CCn1cc2nc(SCc3cccc(OC)c3)n(Cc3ccc(Cl)cc3)c(=O)c2n1 | 13µM | nt | nt | 16.4µM | nt | ?
CC(=O)NCC(=O)N1CCC(N2C(=O)C(OCC3CC3)C23CCOCC3)CC1 (centres undefined) | nt | nt | nt | nt | nt | i
COc1cccc(CNC(=O)c2cc(C)cc(C)c2)c1 | nt | nt | nt | nt | nt | i
Cc1nc2ccccc2nc1COC(=O)c1cnc2ccccc2n1 | nt | nt | nt | nt | nt | i
CCCNC(=O)C[C@@H]1C[C@H]2c3cc(NC(=O)c4ccc5c(c4)OCO5)ccc3O[C@H]2[C@@H](CO)O1 | 15µM | i | i | 23µM | i | i
CC1CCCN(S(=O)(=O)c2ccc(C(=O)Nc3ccccc3-c3nc4ccccc4[nH]3)cc2)C1 (centres undefined) | 10.3µM | i | i | 18.4µM | i | i
COc1ccc(C(CNc2nc(-c3cccnc3)nc3ccccc23)N(C)C)cc1 (centres undefined) | ? | -82 | 16µM | ? | 16µM | i
CC1=C(C(=O)OC2CCCCC2)C(c2ccc(O)cc2)C2=C(CC(C)(C)CC2=O)N1 (centres undefined) | nt | nt | nt | nt | nt | i
CCN1C(=O)[C@H]2[C@@H](c3ccc(-c4ccc(C(C)=O)cc4)cc3)N[C@@](Cc3ccccc3)(C(=O)OC)[C@H]2C1=O | ? | i | i | 13µM | i | i
CCc1nnc(SCC(=O)Nc2cc(OC)cc(OC)c2)c2cc3sccc3n12 | nt | nt | nt | nt | nt | i
O=C(Nc1cnc(N2CCC(N3CCCCC3)CC2)c(C(=O)O)c1)c1ccc(Br)cc1 | i | nt | nt | i | nt | 40µM
SMILES | DT40 TDP1 no CPT | IL1B secr inh | HT1080NT lethal | TDP1 cell CPT | HT1080 IDH1KD tx | ALOX12 inh
COCCn1nnnc1C(c1cc2c(C)cc(C)cc2[nH]c1=O)N1CCCCCC1 (centres undefined) | 18.4µM | i | i | 23.1µM | ? | nt
CCCCC(=O)NC1CCN(c2cn[nH]c(=O)c2)CC1 | nt | nt | nt | nt | nt | i
C=C(C)COc1ccc(C(N)=O)cc1 | nt | nt | nt | nt | nt | i
COc1ccc(/C(O)=C2\C(=O)C(=O)NC2c2ccc(Cl)cc2)cc1F (centres undefined) | nt | nt | nt | nt | nt | 11µM
Cc1cc(C)cc(-n2ncc3c(OCC(=O)NC4CCS(=O)(=O)C4)ncnc32)c1 (centres undefined) | nt | nt | nt | nt | nt | i
O=C(CCc1ccco1)Nc1ccc(N2CCCC2)cn1 | nt | nt | nt | nt | nt | i
CC[C@]12c3[nH]c4cc(-c5ccco5)ccc4c3CCN1C(=O)[C@@H](CC(=O)NCCC1=CCCCC1)C[C@@H]2C(=O)N1CCN(C(=O)C2CC2)CC1 | ? | -50 | i | ? | i | ?
CN1c2ccc([N+](=O)[O-])cc2N(C)C1(C)c1ccccc1 (centres undefined) | ? | i | ? | ? | ? | i
CNC(=O)N(O)C1N(/N=C/c2ccccc2O)C(=S)SC1(C)C (centres undefined) | 2.1µM | i | i | 5.2µM | i | i
CCOc1cccc(CNC(=O)c2nnn3c2COC(c2ccc(C)cc2)C3)c1 (centres undefined) | nt | nt | nt | nt | nt | i
